# Source: PubChem (Broad Institute)
# In the library only some 3.8% were active in any assay of this set; here they are far more common.
# HSF1 activator = increases HSF-1 driven luciferase reporter signal | NIH3T3-HGL HSF-1 luciferase reporter, MG132, 8 h; 100% = twice DMSO control signal | activation, % at 9 µM | 300,000 tested, 1.7% active | AID 504408;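 active = mean replicate activation of at least 50% with a set share of replicates each reaching 50%; inconclusive = only one of those two conditions met; inactive = mean below 50% and too few replicates reaching it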;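 also: 0% = median of the neutral control wells and 100% = twice that signal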
# MITF act = MITF TRPM1 promoter activation in melanoma cells; SK-MEL-5 TRPM1-promoter luciferase, 24 h; % of positive control, neutral wells = 0; AID 588334; activation, % at 12.5 µM; 300,000 tested, 0.75% active;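 active = mean activation of at least 80% with every replicate also reaching 80%; inconclusive = mean reaches 80% but some replicate falls short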;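 also: 0% = neutral control wells and 100% = parthenolide positive control wells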
# Wnt bcat act = activates Wnt/beta-catenin signaling in a reporter cell assay. activator, plate reader. activation, % at 9.35 µM. 300,000 tested, 1.2% active; in the data active = activation above about 30%, passing the limit was not always enough; inconclusive = no clear call, values can overlap the other calls;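 also: 0% = neutral control wells and 100% = positive control wells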
# esBAF inh = SWI/SNF esBAF complex inhibition | AID 602393 | 350,000 tested, 2% active | reporter increase, % at 12.5 µM | mouse ES cells, Bmi1-luciferase knock-in reporter, 24 h; 100% = twice the neutral-well signal; in the data active = activation above about 40%; inconclusive = no clear call, values can overlap the other calls;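 also: 0% = median of the plate's neutral control wells and 100% = double that signal; a rise in the Bmi1 reporter signal indicates esBAF inhibition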
# HSF1 inh = HSF1 inhibition | AID 2098 | activity change, negative = inhibition, % at 7.5 µM (by protocol) | 300,000 tested, 0.77% active | NIH3T3-HGL HSE-luciferase, MG132-induced, luminescence 8 h; active compounds read low;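 active = more than half of replicate wells show activity change below -50%, luminescence cut by over half; inconclusive = some wells, but at most half, below -50%; inactive = no replicate well below -50%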;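 also: luciferase reports HSF-1 transcriptional activity via heat shock element; 0% = median of DMSO wells and -100% = zero luminescence signal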
# * = called active by the depositor; ? = inconclusive; nt = not tested or not shown.
SMILES,HSF1 activator,MITF act,Wnt bcat act,esBAF inh,HSF1 inh
COc1ccc(NC(=O)N(C)C[C@H]2Oc3ccc(NS(=O)(=O)c4ccc(Cl)cc4)cc3C(=O)N([C@H](C)CO)C[C@H]2C)cc1,nt,nt,nt,-3.1,nt
O=C(CCCn1c(=S)[nH]c2cc3c(cc2c1=O)OCO3)NCc1ccco1,54.8*,-8.8,-1.2,-2.4,4.6
Cc1ccc(S(=O)(=O)N(C)CC(=O)Nc2ccc(C)cn2)cc1,-6.2,1.0,3.8,18.3,8.2
COCC(=O)Nc1ccc2c(c1)C(=O)N(C)[C@H]1CC[C@@H](CC(=O)NCc3ccccc3)O[C@H]1CO2,nt,nt,nt,4.7,nt
COC(=O)c1cccc(Cn2c(Cl)c(/C=N/Nc3ccccc3C)sc2=O)c1,151.1*,10.7,-1.6,-2.0,155.5
Oc1ccc(F)cc1-c1cc(-c2ccc3c(c2)OCCO3)n[nH]1,105.3*,76.6,nt,nt,60.6
Cc1cccc(/C(N)=N/OC(=O)c2cccs2)c1,47.8,8.3,58.1*,-38.6,11.5
CCNC(=O)C[C@@H]1CC[C@@H]2[C@H](COc3ccc(NC(=O)Nc4cccc(F)c4)cc3C(=O)N2C)O1,nt,nt,nt,-5.3,nt
Oc1ccc(Cl)cc1-c1cc(-c2ccccc2)n[nH]1,19.6,0.7,-1.2,27.3,-2.5
Cc1noc(C)c1NC(=O)N(C)C[C@H]1Oc2c(NC(=O)Nc3ccc(F)cc3)cccc2C(=O)N([C@H](C)CO)C[C@H]1C,nt,nt,nt,-0.2,nt
C[C@@H]1CN([C@H](C)CO)C(=O)Cc2cc(NS(=O)(=O)c3cn(C)cn3)ccc2O[C@@H]1CN(C)C(=O)Nc1ccc(C(F)(F)F)cc1,nt,nt,nt,-1.0,nt
Cc1cc(C)nc(N/N=C/c2ccccc2OCc2ccc(Cl)cc2)n1,43.3,23.9,35.0*,nt,30.8
COc1ccc(-c2cn3cc(C)ccc3n2)cc1Br,65.7*,11.0,18.0,nt,42.0
CCCC(=O)Nc1sc2c(c1C#N)CCCCC2,42.8,51.3,1.9,85.1*,26.3
CC(C)[C@H](NC(=O)OC(C)(C)C)C(=O)NCC1CCC(C(=O)N[C@@H](Cc2ccccc2)C(=O)O)CC1 (some centres not stated),-66.6,1.9,-0.2,-0.8,-59.3*
COc1ccccc1NC(=O)c1oc2ccccc2c1C,nt,nt,nt,46.7*,nt
CCCCNC(=O)C(c1ccc(OCC(=O)OC)c(C(=O)OC)c1)N(CCc1c[nH]c2ccccc12)C(=O)CCCCCN1C(=O)NC(c2ccc(-c3ccccc3)cc2)C(C(=O)OCc2ccccc2)=C1C (configuration not stated),-84.1,nt,nt,nt,-79.9*
O=c1c(O)c(-c2ccc3c(c2)OCO3)oc2ccccc12,24.2,48.3,nt,54.8*,6.0
c1ccc(Cn2c(-c3ccco3)nc3nc4ccccc4nc32)cc1,90.4*,90.0*,37.6*,nt,56.3
CC(=O)Nc1ccc(-c2csc(NCCc3ccccc3)n2)cc1,18.3,nt,2.6,46.7*,4.9
Cc1cccc(Nc2nc3c(s2)CCCC3)c1,19.0,102.8*,65.4*,nt,8.9
O=C1/C(=C/c2ccco2)CCC1C1CCCC1 (configuration not stated),61.0*,19.5,37.9*,17.4,42.3
O=C(Cc1ccccc1[N+](=O)[O-])Nc1nccs1,-1.9,-26.2,6.0,nt,1.1
Cc1nn(Cc2ccccc2Cl)c(C)c1NC(=O)CCCn1nc([N+](=O)[O-])c(Cl)c1C,60.9*,3.1,-1.3,nt,23.2
COc1ccccc1C(=O)N1N=C(c2ccc(NS(C)(=O)=O)cc2)CC1c1cccs1 (configuration not stated),54.2*,-6.8,-0.4,4.1,12.4
SMILES,HSF1 activator,MITF act,Wnt bcat act,esBAF inh,HSF1 inh
O=C(C[C@@H]1CC[C@H](NS(=O)(=O)c2cccc(F)c2)[C@H](CO)O1)NCc1ccc2c(c1)OCO2,nt,nt,nt,4.4,nt
Oc1c(CN2CCOCC2)cc(COCc2ccccc2)c2cccnc12,-81.8,-85.8,-24.4,nt,-78.5*
O=C(/C=C/c1ccc(Cl)cc1)Nc1nccs1,62.9*,32.8,15.1,nt,38.5
CSCC[C@H](NC(=O)C1CCN(S(=O)(=O)c2ccccc2)CC1)C(=O)NC1CC1,-76.8,-11.5,0.5,1.1,-71.2*
CCCCC(=O)Nc1sc(C(=O)N(CC)CC)c(C)c1C(=O)OC,-90.5,9.6,nt,0.7,-88.4*
COc1ccc(OC)c(C2C(C#N)=C(N)N(N(C)C)C3=C2C(=O)CC(C)(C)C3)c1 (configuration not stated),16.6,3.9,-0.1,nt,2.0
CCCCN(C(=O)/C=C/c1ccco1)c1c(N)n(CCC)c(=O)[nH]c1=O,76.4*,-5.5,1.0,-0.4,30.3
O=C(COC(=O)c1cc2ccccc2oc1=O)Nc1ccc(F)cc1F,26.4,61.6,47.1*,46.1*,15.2
Cc1c(C(=O)NCc2ccoc2)oc2ccc3c(c12)C(=O)CC(C)(C)O3,46.0,51.7,nt,103.9*,31.2
CCSc1nnc(NC(=O)COc2ccccc2[N+](=O)[O-])s1,10.7,21.7,4.8,48.6*,-1.8
C[C@@H]1CCCCO[C@@H](CN(C)Cc2ccc3c(c2)OCO3)[C@@H](C)CN([C@H](C)CO)C(=O)c2cc(NC(=O)c3ccccc3)ccc2O1,nt,nt,nt,-2.2,nt
CCOC(=O)C1=C(C)N=c2s/c(=C/c3cccc([N+](=O)[O-])c3O)c(=O)n2C1c1cc(OC)c(OC)c(OC)c1 (configuration not stated),57.7*,-11.7,2.2,0.5,5.5
CC(=O)Nc1ccc(S(=O)(=O)NCc2csc(C)n2)cc1,-89.6,-5.7,0.4,-2.0,-87.1*
O=C(Nc1ccccc1Cl)C(=O)c1cn(CC(=O)N2CCOCC2)c2ccccc12,-12.2,83.2*,38.8*,52.1*,-5.5
CO[C@H]1CN(C)C(=O)c2cc(C#N)ccc2OC[C@H]2O[C@H](CC[C@@H]2OC)CCN(C)C(=O)[C@H]1C,nt,nt,nt,3.5,nt
Cc1ccc(NC(=O)c2cc(C)n(-c3cccc(C)c3)c2C)cc1,-74.7,17.8,-11.5,nt,-70.3*
CN(C(=O)c1cccc(Cl)c1)C1CCCN(Cc2ccccc2F)C1 (configuration not stated),5.4,-5.0,-0.9,-3.2,3.5
COC(=O)c1ccc2[nH]c(C)cc(=O)c2c1,-15.5,-6.0,0.4,2.7,-6.2
CN(C)CCn1c(COc2ccccc2)nc2ccccc21,-12.7,nt,4.5,nt,-6.7
COc1ccc2nc(NC(=O)CN3CCOCC3)sc2c1,-90.7,38.0,4.9,15.2,-88.6*
CC(C)C#Cc1ccc2c(c1)O[C@@H](CN(C)Cc1ccccc1)[C@@H](C)CN([C@H](C)CO)S2(=O)=O,nt,nt,nt,-0.9,nt
CCOCCN1CCN(c2c(C)c(C)nc3cc(-c4cc(OC)cc(OC)c4)nn23)CC1,39.1,31.1,-7.7,1.8,5.2
CC1CC(=O)c2cnc(Nc3ccccc3)nc2C1 (configuration not stated),37.9,56.9,18.6,31.1,6.7
CO[C@H]1CN(C)C(=O)c2ccc(NS(=O)(=O)c3cn(C)cn3)cc2OC[C@H](C)N(CC2CC2)C[C@H]1C,nt,nt,nt,-1.0,nt
